# Experimental data from article PMC7862700, “An all-to-all approach to the identification of sequence-specific readers for epigenetic DNA modifications on cytosine”.
# Columns and labels:
# Experiment in all cases: DAPPL (digital affinity profiling via proximity ligation, sequencing); 10 mM Tris-HCl pH 7.5, 50 mM NaCl, 1 mM DTT, 4% glycerol, room temperature, 30 min; GST-TFs on glutathione beads, 16-mer random dsDNA library, 0.1% formaldehyde crosslink after washing; high values mean tight binding
# Details in all cases: protein: recombinant; tags: N-terminal GST; dsDNA, one strand shown
# ELK1 = molecular target: T1, ELK1 (Homo sapiens, UniProt P19419 1-428)
# T1 sequence: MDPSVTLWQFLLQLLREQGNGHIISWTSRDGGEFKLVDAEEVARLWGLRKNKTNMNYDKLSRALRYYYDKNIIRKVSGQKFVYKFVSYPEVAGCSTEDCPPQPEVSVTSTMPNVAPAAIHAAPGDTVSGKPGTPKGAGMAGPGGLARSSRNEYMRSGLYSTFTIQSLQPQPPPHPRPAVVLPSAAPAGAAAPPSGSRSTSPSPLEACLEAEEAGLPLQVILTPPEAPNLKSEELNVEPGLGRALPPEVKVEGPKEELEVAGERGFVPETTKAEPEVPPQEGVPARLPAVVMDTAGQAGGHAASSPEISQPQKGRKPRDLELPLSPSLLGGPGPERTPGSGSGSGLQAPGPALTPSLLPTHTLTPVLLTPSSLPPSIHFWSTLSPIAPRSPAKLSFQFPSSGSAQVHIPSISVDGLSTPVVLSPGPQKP
# How it was run: (§1)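 Beads coated with glutathione captured GST-fused human transcription factors that had been expressed in yeast, and the factors were then given DNA barcodes and pooled with a tag-only sample. The pools were incubated with 200 nmole of a random double-stranded 16-mer DNA library in Tris/NaCl/DTT/glycerol buffer for 30 min at room temperature, washed, crosslinked with 0.1% formaldehyde and proximity-ligated with BsaI/T4 ligase at 37 °C for 1 h. PCR amplification and Illumina NextSeq500 sequencing came last. Binding signal is each hexamer's read frequency for a factor divided by its frequency for the tag-only sample.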
# GABPA = molecular target: T2, GABPA (Homo sapiens, UniProt Q06546 1-454)
# T2 sequence: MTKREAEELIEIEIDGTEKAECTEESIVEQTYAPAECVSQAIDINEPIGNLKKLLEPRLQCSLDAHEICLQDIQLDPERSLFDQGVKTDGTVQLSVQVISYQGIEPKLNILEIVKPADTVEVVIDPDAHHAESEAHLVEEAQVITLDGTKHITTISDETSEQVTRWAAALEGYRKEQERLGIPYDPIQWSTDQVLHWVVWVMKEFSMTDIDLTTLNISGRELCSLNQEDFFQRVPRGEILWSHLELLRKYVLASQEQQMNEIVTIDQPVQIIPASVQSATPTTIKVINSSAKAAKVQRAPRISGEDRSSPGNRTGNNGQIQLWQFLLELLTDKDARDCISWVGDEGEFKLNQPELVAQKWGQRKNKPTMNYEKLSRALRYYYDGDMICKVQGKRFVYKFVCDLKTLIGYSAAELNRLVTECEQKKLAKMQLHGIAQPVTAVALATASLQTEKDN
# How it was run: as §1
# ELF1 = ELF1 (Homo sapiens, UniProt P32519 1-619)
# Chain of ELF1 (P32519 whole entry): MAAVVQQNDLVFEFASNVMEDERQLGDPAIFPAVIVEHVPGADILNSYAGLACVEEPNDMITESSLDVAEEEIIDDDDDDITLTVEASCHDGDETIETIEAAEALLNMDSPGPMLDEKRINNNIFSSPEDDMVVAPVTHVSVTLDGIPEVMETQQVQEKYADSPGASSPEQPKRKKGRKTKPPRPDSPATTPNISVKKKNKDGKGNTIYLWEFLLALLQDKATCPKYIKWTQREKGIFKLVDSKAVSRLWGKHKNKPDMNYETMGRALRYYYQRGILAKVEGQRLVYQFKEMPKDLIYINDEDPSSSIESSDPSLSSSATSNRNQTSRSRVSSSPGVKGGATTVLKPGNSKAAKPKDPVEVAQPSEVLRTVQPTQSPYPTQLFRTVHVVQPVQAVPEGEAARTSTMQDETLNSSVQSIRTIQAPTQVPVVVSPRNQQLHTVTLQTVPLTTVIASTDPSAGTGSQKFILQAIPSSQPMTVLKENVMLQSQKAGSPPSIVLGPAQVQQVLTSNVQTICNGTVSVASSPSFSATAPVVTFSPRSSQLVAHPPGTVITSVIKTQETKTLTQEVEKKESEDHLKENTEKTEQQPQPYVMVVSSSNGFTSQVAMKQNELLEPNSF
# How it was run: as §1
# EHF = molecular target: T3, EHF (Homo sapiens, UniProt Q9NZC4 1-300)
# T3 sequence: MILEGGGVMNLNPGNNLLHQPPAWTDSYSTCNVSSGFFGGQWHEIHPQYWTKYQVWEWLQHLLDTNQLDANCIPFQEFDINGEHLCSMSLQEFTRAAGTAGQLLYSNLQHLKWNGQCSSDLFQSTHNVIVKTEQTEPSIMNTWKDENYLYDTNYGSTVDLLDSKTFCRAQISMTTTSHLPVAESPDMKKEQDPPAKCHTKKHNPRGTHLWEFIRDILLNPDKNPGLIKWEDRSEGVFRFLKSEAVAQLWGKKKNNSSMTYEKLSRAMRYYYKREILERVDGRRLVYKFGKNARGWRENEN
# How it was run: as §1
# SPIB = SPIB (Homo sapiens, UniProt Q01892 1-262)
# Chain of SPIB (Q01892 whole entry): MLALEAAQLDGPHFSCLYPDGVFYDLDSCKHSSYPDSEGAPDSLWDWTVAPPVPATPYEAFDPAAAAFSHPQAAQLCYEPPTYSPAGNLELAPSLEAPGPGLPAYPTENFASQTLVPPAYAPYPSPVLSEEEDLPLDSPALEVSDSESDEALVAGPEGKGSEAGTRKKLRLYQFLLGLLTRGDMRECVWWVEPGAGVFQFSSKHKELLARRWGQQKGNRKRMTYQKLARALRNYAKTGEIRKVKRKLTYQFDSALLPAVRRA
# How it was run: as §1
# ELK3 = molecular target: T4, ELK3 (Homo sapiens, UniProt P41970 1-407)
# T4 sequence: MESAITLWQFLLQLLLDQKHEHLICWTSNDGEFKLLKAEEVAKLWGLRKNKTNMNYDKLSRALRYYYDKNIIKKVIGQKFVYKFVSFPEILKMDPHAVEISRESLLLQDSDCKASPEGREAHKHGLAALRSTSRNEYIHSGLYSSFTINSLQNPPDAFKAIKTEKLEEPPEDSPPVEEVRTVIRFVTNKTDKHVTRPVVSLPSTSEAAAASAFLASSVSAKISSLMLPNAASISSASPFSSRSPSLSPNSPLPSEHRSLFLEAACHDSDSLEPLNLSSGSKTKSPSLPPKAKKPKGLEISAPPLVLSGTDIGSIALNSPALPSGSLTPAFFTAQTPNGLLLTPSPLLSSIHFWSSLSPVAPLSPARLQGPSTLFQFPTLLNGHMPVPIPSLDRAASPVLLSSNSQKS
# How it was run: as §1
# SPIC = molecular target: T5, SPIC (Homo sapiens, UniProt Q8N5J4 1-248)
# T5 sequence: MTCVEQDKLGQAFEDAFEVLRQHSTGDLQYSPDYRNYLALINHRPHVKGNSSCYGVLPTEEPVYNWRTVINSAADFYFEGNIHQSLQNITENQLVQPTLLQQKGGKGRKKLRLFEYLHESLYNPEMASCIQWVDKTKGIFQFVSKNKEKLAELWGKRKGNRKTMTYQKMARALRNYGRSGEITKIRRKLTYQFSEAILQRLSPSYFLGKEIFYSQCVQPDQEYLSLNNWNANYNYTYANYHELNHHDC
# How it was run: as §1
# ELF4 = ELF4 (Homo sapiens, UniProt Q99607 1-663)
# Chain of ELF4 (Q99607 whole entry): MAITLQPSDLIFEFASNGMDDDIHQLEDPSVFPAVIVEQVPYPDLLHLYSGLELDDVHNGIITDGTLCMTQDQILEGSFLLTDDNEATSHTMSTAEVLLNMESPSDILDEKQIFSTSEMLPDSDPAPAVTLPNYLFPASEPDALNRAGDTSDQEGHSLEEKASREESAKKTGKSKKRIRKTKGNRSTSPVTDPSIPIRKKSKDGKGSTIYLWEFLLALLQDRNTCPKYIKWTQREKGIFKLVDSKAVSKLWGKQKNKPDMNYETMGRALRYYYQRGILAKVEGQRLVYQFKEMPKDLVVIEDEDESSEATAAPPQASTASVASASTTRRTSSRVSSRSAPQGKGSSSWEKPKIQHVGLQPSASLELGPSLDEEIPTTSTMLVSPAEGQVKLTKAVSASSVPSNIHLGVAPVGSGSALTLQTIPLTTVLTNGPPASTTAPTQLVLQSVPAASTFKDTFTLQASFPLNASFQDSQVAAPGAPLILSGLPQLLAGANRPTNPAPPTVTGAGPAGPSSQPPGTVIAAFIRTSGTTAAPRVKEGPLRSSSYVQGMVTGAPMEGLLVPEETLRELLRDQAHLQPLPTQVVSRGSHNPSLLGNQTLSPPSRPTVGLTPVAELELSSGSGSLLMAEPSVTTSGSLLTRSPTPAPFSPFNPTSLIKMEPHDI
# How it was run: as §1
# ELK4 = molecular target: T6, ELK4 (Homo sapiens, UniProt P28324-2 1-405)
# T6 sequence: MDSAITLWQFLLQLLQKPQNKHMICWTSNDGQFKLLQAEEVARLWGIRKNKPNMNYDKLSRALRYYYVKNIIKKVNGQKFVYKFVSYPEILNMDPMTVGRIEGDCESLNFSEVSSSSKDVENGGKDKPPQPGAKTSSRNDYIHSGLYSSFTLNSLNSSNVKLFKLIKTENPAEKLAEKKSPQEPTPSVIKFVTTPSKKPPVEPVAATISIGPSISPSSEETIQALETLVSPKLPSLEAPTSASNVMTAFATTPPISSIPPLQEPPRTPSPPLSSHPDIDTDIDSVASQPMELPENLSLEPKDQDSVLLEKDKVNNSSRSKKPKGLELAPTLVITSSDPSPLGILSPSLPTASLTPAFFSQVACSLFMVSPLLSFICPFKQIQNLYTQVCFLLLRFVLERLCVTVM
# How it was run: as §1
# ERF = molecular target: T7, ERF (Homo sapiens, UniProt P50548 1-548)
# T7 sequence: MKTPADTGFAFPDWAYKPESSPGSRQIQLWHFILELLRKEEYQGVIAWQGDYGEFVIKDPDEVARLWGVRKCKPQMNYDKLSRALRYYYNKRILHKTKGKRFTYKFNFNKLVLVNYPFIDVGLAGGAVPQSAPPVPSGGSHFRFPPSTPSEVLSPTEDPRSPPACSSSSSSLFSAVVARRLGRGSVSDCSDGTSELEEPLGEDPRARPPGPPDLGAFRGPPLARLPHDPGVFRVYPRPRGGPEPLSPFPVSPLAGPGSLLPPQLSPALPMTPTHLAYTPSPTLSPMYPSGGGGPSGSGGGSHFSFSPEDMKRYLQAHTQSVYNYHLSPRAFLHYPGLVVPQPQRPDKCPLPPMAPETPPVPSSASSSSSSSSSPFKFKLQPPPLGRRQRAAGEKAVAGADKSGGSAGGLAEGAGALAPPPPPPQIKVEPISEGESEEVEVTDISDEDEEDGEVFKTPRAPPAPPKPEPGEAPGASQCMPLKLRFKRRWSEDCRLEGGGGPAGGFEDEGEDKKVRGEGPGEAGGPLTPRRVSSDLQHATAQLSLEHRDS
# How it was run: as §1
# ETV3L = molecular target: T8, ETV3L (Homo sapiens, UniProt Q6ZN32 1-361)
# T8 sequence: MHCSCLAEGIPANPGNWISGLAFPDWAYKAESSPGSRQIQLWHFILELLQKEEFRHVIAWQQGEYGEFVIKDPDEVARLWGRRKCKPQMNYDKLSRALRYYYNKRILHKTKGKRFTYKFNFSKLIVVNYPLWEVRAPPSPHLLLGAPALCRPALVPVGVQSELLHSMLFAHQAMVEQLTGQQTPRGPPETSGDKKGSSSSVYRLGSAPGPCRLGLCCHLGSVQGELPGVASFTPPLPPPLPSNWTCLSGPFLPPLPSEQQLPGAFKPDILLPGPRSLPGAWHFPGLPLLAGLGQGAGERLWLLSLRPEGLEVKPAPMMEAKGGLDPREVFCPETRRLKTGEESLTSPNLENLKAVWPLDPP
# How it was run: as §1
# ETS2 = molecular target: T9, ETS2 (Homo sapiens, UniProt P15036 1-469)
# T9 sequence: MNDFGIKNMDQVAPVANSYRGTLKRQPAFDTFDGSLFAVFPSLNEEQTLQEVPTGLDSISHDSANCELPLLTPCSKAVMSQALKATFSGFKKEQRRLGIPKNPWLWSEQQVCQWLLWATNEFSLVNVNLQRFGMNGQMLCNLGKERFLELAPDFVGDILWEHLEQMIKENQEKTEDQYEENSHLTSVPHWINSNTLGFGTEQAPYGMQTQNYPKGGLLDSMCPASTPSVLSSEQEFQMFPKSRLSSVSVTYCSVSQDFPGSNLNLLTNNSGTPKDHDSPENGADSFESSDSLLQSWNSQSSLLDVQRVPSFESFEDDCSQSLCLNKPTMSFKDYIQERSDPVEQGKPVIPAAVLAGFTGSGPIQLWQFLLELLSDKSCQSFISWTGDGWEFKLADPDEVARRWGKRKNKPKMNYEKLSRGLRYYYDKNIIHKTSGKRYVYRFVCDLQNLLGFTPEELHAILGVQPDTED
# How it was run: as §1
# ETV3 = molecular target: T10, ETV3 (Homo sapiens, UniProt P41162-2 1-143)
# T10 sequence: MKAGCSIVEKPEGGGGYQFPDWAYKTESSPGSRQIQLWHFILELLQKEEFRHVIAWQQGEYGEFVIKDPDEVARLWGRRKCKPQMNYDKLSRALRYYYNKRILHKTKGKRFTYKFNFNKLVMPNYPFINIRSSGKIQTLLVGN
# How it was run: as §1
sequence,measurement,setting,value
TGATAG,binding signal,ELK1,"1.07 fold enrichment (6-mer frequency, TF over GST control)"
same,binding signal,GABPA,"1.03 fold enrichment (6-mer frequency, TF over GST control)"
same,binding signal,ELF1,"1.09 fold enrichment (6-mer frequency, TF over GST control)"
same,binding signal,EHF,"1.01 fold enrichment (6-mer frequency, TF over GST control)"
same,binding signal,SPIB,"1.05 fold enrichment (6-mer frequency, TF over GST control)"
same,binding signal,ELK3,"1.09 fold enrichment (6-mer frequency, TF over GST control)"
same,binding signal,SPIC,"1.05 fold enrichment (6-mer frequency, TF over GST control)"
same,binding signal,ELF4,"1.03 fold enrichment (6-mer frequency, TF over GST control)"
same,binding signal,ELK4,"1.02 fold enrichment (6-mer frequency, TF over GST control)"
same,binding signal,ERF,"1.04 fold enrichment (6-mer frequency, TF over GST control)"
same,binding signal,ETV3L,"1.05 fold enrichment (6-mer frequency, TF over GST control)"
same,binding signal,ETS2,"1.06 fold enrichment (6-mer frequency, TF over GST control)"
same,binding signal,ETV3,"1.05 fold enrichment (6-mer frequency, TF over GST control)"
